Assay [1] is described as follows: inhibitors of mutant huntingtin aggregation, primary screen, imaging, exon1htt(103Q)mCFP cells, high-content imaging (AID 483;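 active = visual image review flags a hit and inhibition of aggregation exceeds 20%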;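 note: compound exposure lasted 3 days before fixation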;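 for nuclei count: percent of the per-plate median nuclei count of sample wells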). To be noted: exon1htt(103Q)mCFP cell line, aggregate imaging, at 2 µM; inhibition of aggregation: stronger effect = higher value; nuclei count: measured here: cell count, toxicity.
The nature of assay [2]: inhibitors of E-selectin induction by TNFa, primary screen, imaging, HUVEC, immunofluorescence, MLSMR starter and 10KST1 sets (AID 487;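 active = visually confirmed hit in the image check and inhibition above 20%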;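 for inhibition: signal is fraction of cell area covered by stained E-selectin grains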;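 for nuclei count: 100% = median nuclei count of all wells on the same plate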). To be noted: HUVEC TNFalpha-induced E-selectin immunofluorescence imaging, at 2 µM; inhibition: stronger effect = higher value; nuclei count: measured here: cell number, toxicity.
Assay [3] in a line: DUSP6 inhibitors restoring Erk phosphorylation by chemical complementation, primary imaging in DUSP6-transfected HeLa (AID 609;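 active = compounds giving at least 50% inhibition in the cell-based MKP-3 phosphatase rescue imaging test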;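 for inhibition: phospho-Erk level distribution per well compared with pooled transfected vehicle control wells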). As to conditions: HeLa MKP-3 transfected, phospho-Erk imaging KS statistic, at 10 µM, cells stimulated with TPA for 15 min.
Assay [4] concerns the target Dual specificity protein phosphatase 6 (Homo sapiens) (UniProt Q16828). The description is as above. As to conditions: HeLa MKP-3 transfected, phospho-Erk imaging KS statistic; at 10 µM; stronger effect = higher value; cells stimulated with TPA for 15 min.
The target of assay [5] is Voltage-gated potassium channel subunit beta-2 (Rattus norvegicus) (UniProt P62483). Put plainly: KvBeta enzyme negative modulators, primary screen, biochemical, NADPH fluorescence (AID 622;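 active = fluorescence slope higher than the sample average by over 3 SD, cut at about -0.22 in these data, passing the limit was not always enough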;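 note: slope of raw intensity against log time taken from 70 to 1610 s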). To be noted: recombinant KvBeta, 4-cyanobenzaldehyde reduction, at 10 µM, stronger effect = higher value.
Sequence of Voltage-gated potassium channel subunit beta-2 (Rattus norvegicus) (P62483 whole entry, looked up): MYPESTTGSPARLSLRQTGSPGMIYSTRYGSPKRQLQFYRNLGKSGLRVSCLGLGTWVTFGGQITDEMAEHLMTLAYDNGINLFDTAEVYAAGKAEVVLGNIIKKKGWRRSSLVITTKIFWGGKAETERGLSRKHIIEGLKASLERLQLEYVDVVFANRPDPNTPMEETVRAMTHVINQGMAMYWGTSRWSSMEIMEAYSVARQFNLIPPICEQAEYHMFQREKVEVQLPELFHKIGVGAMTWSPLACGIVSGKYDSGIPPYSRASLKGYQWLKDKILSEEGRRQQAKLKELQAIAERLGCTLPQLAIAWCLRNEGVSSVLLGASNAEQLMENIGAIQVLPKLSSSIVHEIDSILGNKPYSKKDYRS
Assay [6] has the same target. The assay is described as follows: KvBeta positive modulators, primary screen, biochemical, NADPH fluorescence (AID 623;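 active = NADPH fluorescence slope more negative than the mean of all samples by about 3 SD, 99.7% confidence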;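 note: fluorescence intensity change per second fitted from 20 to 320 s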). To be noted: Recombinant KvBeta, NADPH fluorescence decrease slope, 10 min; at 10 µM; stronger effect = lower value.
Assay [7] has as its target Alpha-2C adrenergic receptor (Homo sapiens) (UniProt P18825). The assay is described as follows: modulators of alpha2C/GIRK thallium flux, primary screen, cell-based, HEK293 alpha2C/GIRK1/2 (AID 624;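 active = fluorescence slope after compound addition differing from the mean of all screened samples at 99.7% confidence, in either direction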;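 note: slope of fluorescence ratio to pre-addition baseline per second over 15 to 24 s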). To be noted: thallium flux BTC fluorescence, at 10 µM, actives lie on both sides.
Assay [8] in a line: inhibitors of larval lipid processing in zebrafish, primary screen, whole organism, PED6 fluorescence, gall bladder and intestine (AID 686;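 active = a full or partial loss of lipid-probe fluorescence in the fish gall bladder, intestine or both, judged by eye; inactive = no fluorescence loss, or compound toxic to the fish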;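 note: larvae 5 to 7 days old with five fish per well; signal comes from phospholipase A2 cleavage of quenched PED6 carried via bile; overnight exposure to compound and PED6 before scoring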). To be noted: Zebrafish larvae PED6 lipid processing, fluorescence scoring; screened at 20 µM (by protocol).
Assay [9] in a line: inhibitors of Chlamydomonas gravitaxis, primary screen, whole organism, Chlamydomonas reinhardtii, WT vs cilia-less mutant, absorbance, 96-well (AID 463189).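 Note: 0% = wild type cc124 cells in DMSO and 100% = ciliumless bld1 mutant cells.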 As to conditions: OD600 absorbance, 2 days, at 10 µM, stronger effect = higher value.
Assay [10] in a line: inhibitors of Sendai virus-induced IRF3 signaling, primary screen, TLR/RLR signaling modifier project, cell-based, Sendai virus stimulus, luciferase, 10K MLSCN set (AID 602276;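 active = inhibition at or above 50% at 10 µM; inactive = inhibition below 50%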;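 note: firefly luciferase from ISG56 promoter only with Renilla not read in this screen; 0% = Sendai virus plus DMSO and 100% = medium plus DMSO without virus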). To be noted: HEK293 RL24 IRF3 luciferase reporter, at 10 µM, stronger effect = higher value. In general terms: Reporter assays use an easily measured gene product as a stand-in for the process of interest.
The nature of assay [11]: inhibitors of poly I:C-induced TLR3 signaling, primary screen, cell-based, poly I:C stimulus, luciferase, 10K MLSCN set (AID 602277;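 active = inhibition of the reporter signal at or above 50%; inactive = inhibition below 50%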). As to conditions: HEK293-TLR3 RL24 IRF3 luciferase reporter, at 10 µM, stronger effect = higher value.
The target of assay [12] is Muscarinic acetylcholine receptor M4 (Homo sapiens) (UniProt P08173). The assay is described as follows: compounds altering M4/GIRK thallium flux, either direction, primary screen, M4 allosteric agonist project, cell-based, HEK293 M4/GIRK, BTC-AM (AID 625;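 active = fluorescence slope after compound addition differing from the mean of all tested samples at 99.7% confidence, mostly higher but some lower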;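 note: thallium influx through GIRK channels coupled to M4 in HEK293 cells with BTC-AM dye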). To be noted: at 10 µM, actives lie on both sides.
Sequence of Muscarinic acetylcholine receptor M4 (Homo sapiens) (P08173 whole entry, looked up): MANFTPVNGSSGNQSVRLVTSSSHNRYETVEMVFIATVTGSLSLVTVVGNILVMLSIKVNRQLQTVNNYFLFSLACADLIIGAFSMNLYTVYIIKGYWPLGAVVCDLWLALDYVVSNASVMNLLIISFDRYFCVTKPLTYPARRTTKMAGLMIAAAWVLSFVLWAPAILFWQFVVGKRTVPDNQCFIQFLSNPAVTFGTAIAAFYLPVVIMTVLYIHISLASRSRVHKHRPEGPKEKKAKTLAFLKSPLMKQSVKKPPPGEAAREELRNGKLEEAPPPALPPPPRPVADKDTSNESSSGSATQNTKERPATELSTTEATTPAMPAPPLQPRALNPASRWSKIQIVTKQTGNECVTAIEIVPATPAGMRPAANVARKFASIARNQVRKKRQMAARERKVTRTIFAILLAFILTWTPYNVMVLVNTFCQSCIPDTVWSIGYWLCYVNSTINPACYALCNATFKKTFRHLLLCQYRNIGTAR
Setting [13] is: measured here: cell density z-score.
The mark [14] stands for this setting: measured here: nuclear c-Myc green intensity z-score.
The mark [15] stands for this setting: measured here: nuclear pErk red intensity z-score, stronger effect = higher value.

Each structure is given as a SMILES string. Values joined by “and” are separate entries in the source; they are usually repeats but may differ in a detail not shown here. Identical values can stand only once. Some compounds were tested as several samples or in several runs, with calls that do not always agree. Active and inactive are the calls of the source.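 Rule for the calls, unless noted: active = inhibition at or above 50% relative to wild type and mutant plate controls; inactive = inhibition below 50%.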

Sequence of Alpha-2C adrenergic receptor (Homo sapiens) (P18825 whole entry, looked up): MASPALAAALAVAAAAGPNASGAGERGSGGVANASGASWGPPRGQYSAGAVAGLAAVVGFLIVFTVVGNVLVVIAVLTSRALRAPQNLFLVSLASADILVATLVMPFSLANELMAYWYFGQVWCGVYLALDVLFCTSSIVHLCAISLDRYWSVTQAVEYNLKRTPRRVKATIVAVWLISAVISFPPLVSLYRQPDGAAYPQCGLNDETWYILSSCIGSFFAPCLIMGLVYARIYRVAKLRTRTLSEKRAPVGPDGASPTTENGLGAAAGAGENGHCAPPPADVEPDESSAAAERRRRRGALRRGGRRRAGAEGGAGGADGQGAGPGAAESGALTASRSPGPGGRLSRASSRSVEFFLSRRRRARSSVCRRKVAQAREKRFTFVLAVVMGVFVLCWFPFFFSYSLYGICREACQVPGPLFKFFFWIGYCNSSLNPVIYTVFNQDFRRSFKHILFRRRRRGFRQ
Sequence of Dual specificity protein phosphatase 6 (Homo sapiens) (Q16828 whole entry, looked up): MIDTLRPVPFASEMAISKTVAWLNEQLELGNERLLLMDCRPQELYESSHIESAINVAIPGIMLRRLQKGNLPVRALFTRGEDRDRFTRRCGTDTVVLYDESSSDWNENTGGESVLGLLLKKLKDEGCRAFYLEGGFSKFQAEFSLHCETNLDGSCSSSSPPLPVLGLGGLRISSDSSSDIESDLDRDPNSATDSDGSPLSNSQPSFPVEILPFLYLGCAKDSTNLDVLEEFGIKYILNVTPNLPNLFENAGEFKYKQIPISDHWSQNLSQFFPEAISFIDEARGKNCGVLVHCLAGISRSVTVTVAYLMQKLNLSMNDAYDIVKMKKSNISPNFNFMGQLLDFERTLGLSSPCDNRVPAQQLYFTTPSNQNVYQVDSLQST

Take `OC(CCN1CCCCC1)(c1ccccc1)C1CCCCC1` (stereo not given): the inhibition of aggregation in assay [1] was 11.9% (inactive). Further, the nuclei count in assay [1] is 107%; in assay [2], 119%. The inhibition – broadly, the relative decrease from the control value, in per cent – in assay [2] is -31.1% (inactive); in assay [4], 21.2% (inactive); in assay [9], 1.25% (inactive) and 22.1% (inactive); in assay [10], 0.614% (inactive); in assay [11], -5.26% (inactive). Moreover, the figures for the z-score in assay [3] (setting [13]), in [3] (setting [14]) and in assay [3] (setting [15]) were 0.0708, 1.69 and -1.17, respectively. In addition, the fluorescence slope in [5] was -0.528 (inactive). The NADPH fluorescence slope in assay [6] was -8.4e-05 (inactive). For the same compound, in [7], the slope was 0.00465 (inactive). For the same compound, in assay [8], the call was inactive.

Regarding `O=C1NC(=O)C(c2ccccc2)(c2ccccc2)N1`, the inhibition of aggregation in assay [1] is -21.7% (inactive). Further, the nuclei count in [1] came to 101%; in assay [2], 102%. The inhibition in [2] is 23.3% (inactive); in assay [4], 3.59% (inactive); in [9], 2.61% (inactive) and -21.3% (inactive); in assay [10], -7.98% (inactive); in [11] it was -7.53% (inactive). Moreover, the z-score was 0.136 in assay [3] (setting [13]), -0.248 in assay [3] (setting [14]) and -1.03 in [3] (setting [15]). Also, the fluorescence slope in assay [5] is -0.471 (inactive). Also, the NADPH fluorescence slope in assay [6] is 3.3e-05 (inactive). The slope in assay [7] is 0.00448 (inactive). Besides, in assay [8], the result was inactive.

Consider `NS(=O)(=O)c1cc2c(cc1Cl)NCNS2(=O)=O`, for which the inhibition of aggregation in assay [1] was -4.8% (inactive). Moreover, the results for the nuclei count in assay [1] and in [2] were 107% and 102%, respectively. The inhibition in assay [2] is -46.3% (inactive); in assay [4], -0.493% (inactive); in assay [9] it was 0.566% (inactive) and -18.6% (inactive); in assay [10], 15.2% (inactive); in [11] it was 40.7% (inactive). For the same compound, the z-score in assay [3] (setting [13]) was -0.71; in assay [3] (setting [14]) it was -0.153; in [3] (setting [15]), -1.04. Moreover, the fluorescence slope in assay [5] is -0.428 (inactive). For the same compound, the NADPH fluorescence slope in assay [6] was 1.8e-05 (inactive). For the same compound, in assay [7], the slope was 0.00467 (inactive). In [8], the compound was called inactive.

Consider `CN(C)CCOC(C)(c1ccccc1)c1ccccn1` (stereo not given), for which the inhibition of aggregation in [1] was 21.5% (inactive). The nuclei count in assay [1] was found to be 111%; in assay [2], 132%. Further, the inhibition in assay [2] is -17.5% (inactive); in assay [4], 33% (inactive); in [9], -2.11% (inactive) and -8.4% (inactive); in assay [10] it was 2.29% (inactive); in assay [11], 19.2% (inactive). For the same compound, the z-score in assay [3] (setting [13]) was -0.381; in assay [3] (setting [14]), 0.211; in assay [3] (setting [15]) it was -0.829. Further, in [5], the fluorescence slope was -0.52 (inactive). For the same compound, the NADPH fluorescence slope in assay [6] is 2.3e-06 (inactive). For the same compound, the slope in [7] was 0.00491 (inactive). The outcome in assay [8] was inactive.

As for `N[C@@H](Cc1cc(I)c(Oc2ccc(O)c(I)c2)c(I)c1)C(=O)O`, the inhibition of aggregation in assay [1] was 2.4% (inactive). The nuclei count turned out to be 100% in assay [1] and 107% in [2]. Besides, the inhibition in [2] is -50.6% (inactive); in [4], 9.37% (inactive); in assay [9], 36.6% (inactive); in [10], 20.4% (inactive); in assay [11] it was 29.6% (inactive). For the same compound, the values for the z-score in assay [3] (setting [13]), in [3] (setting [14]) and in assay [3] (setting [15]) were 1.52, -0.0364 and -0.441, respectively. In [5], the fluorescence slope is -0.512 (inactive). Also, the NADPH fluorescence slope in assay [6] is -3.3e-05 (inactive). Moreover, the slope in [7] is 0.00387 (inactive). The outcome in assay [8] was inactive.

With `O=c1n(CCCN2CCN(c3cccc(Cl)c3)CC2)nc2ccccn12`, in [1], the inhibition of aggregation is 32% (inactive). Also, the nuclei count in assay [1] was determined as 90%; in assay [2] it was 124%. Moreover, the inhibition in assay [2] was -117% (inactive); in assay [4] it was -5.24% (inactive); in assay [9], 7.63% (inactive) and 123% (active); in assay [10], 10.6% (inactive); in [11], 31.8% (inactive). Besides, the z-score in assay [3] (setting [13]) is -0.214; in [3] (setting [14]) it was -1.66; in assay [3] (setting [15]), 0.38. Moreover, in assay [5], the fluorescence slope was -0.359 (inactive). In addition, in [6], the NADPH fluorescence slope was -2.9e-05 (inactive). Moreover, the slope in [7] was 0.00504 (inactive). In assay [8], the outcome was inactive.

Take `C=C(CC)C(=O)c1ccc(OCC(=O)O)c(Cl)c1Cl`: in [1], the inhibition of aggregation is 19.4% (inactive). For the same compound, the nuclei count in assay [1] worked out at 108%; in [2], 120%. In addition, the inhibition in assay [2] is -32.5% (inactive); in [4] it was 5.42% (inactive); in assay [9], -3.46% (inactive); in assay [10], 17.1% (inactive); in [11] it was 39.1% (inactive). Further, the z-score in [3] (setting [13]) is -0.0756; in assay [3] (setting [14]), -0.0149; in [3] (setting [15]), 0.974. The fluorescence slope in assay [5] was -0.476 (inactive). Further, the NADPH fluorescence slope in [6] is -8e-05 (inactive). For the same compound, the slope in [7] is 0.00538 (inactive). Further, the outcome in [8] was inactive.

Regarding `CC(=O)Nc1c(I)c(NC(C)=O)c(I)c(C(=O)O)c1I`, the inhibition of aggregation in assay [1] is 21.1% (inactive). The nuclei count in assay [1] amounted to 102%; in [2], 126%. Also, the inhibition in [2] was -43.7% (inactive); in assay [4], 11.3% (inactive); in [9], 0.515% (inactive); in assay [10], -2.38% (inactive); in assay [11] it was 5.34% (inactive). Moreover, the z-score in assay [3] (setting [13]) is 0.431; in [3] (setting [14]) it was 0.292; in [3] (setting [15]), -0.145. The fluorescence slope in [5] was -0.491 (inactive). The NADPH fluorescence slope in [6] is -2.1e-05 (inactive). Also, the slope in [7] was 0.00549 (inactive). In assay [8], the compound was called inactive.

For the compound `COC(=O)c1ccc(N2C(=O)CC(N3CCN(C(=O)c4ccco4)CC3)C2=O)cc1` (stereo not given), the inhibition of aggregation in assay [1] is 0.2% (inactive). Further, the results for the nuclei count in assay [1] and in assay [2] were 103% and 104%, respectively. Further, the inhibition in assay [2] is -195% (inactive); in assay [4] it was 8.31% (inactive); in [9] it was 1.38% (inactive); in [10] it was 6.43% (inactive); in [11], 18.5% (inactive). Besides, the z-score was 0.106 in [3] (setting [13]), -0.422 in [3] (setting [14]) and -0.968 in assay [3] (setting [15]). The results for the fluorescence slope in [5] and in assay [12] were -0.527 (inactive) and 0.00534 (inactive), respectively. Also, in assay [6], the NADPH fluorescence slope is -5.8e-05 (inactive). Also, the outcome in [8] was inactive.

For the compound `COc1cc(C2Oc3cc(C4Oc5cc(O)cc(O)c5C(=O)C4O)ccc3OC2CO)ccc1O` (stereo not given), in [1], the inhibition of aggregation is 15.4% (inactive). Also, the nuclei count in assay [1] stood at 94.5%; in assay [2], 118%. Also, the inhibition in assay [2] is -86.6% (inactive); in [4], -8.38% (inactive); in assay [9], -8.52% (inactive); in [10], -16.8% (inactive); in assay [11], -16.2% (inactive). Besides, the z-score in assay [3] (setting [13]) is -0.357; in [3] (setting [14]), 0.711; in [3] (setting [15]), -0.479. The fluorescence slope in assay [5] was -0.479 (inactive). Further, the NADPH fluorescence slope in assay [6] is 1.9e-05 (inactive). For the same compound, the slope in assay [7] was 0.00477 (inactive). Besides, in assay [8], the result was inactive.

Take `COc1cccc2c1C(=O)c1c(O)c3c(c(O)c1C2=O)C[C@@](O)(C(C)=O)C[C@@H]3O[C@H]1C[C@H](N)[C@H](O)[C@H](C)O1`: the inhibition of aggregation in assay [1] was 49.1% (inactive). Moreover, the nuclei count in assay [1] was found to be 0.6%; in [2], 84%. Moreover, the inhibition in [2] was 92.8% (active); in [4], 102% (active); in [9] it was 33% (inactive); in assay [10], -34.8% (inactive); in assay [11], 102% (active). Moreover, the z-score came out at 0.473 in [3] (setting [13]), 10.2 in assay [3] (setting [14]) and 4.38 in assay [3] (setting [15]). The fluorescence slope in assay [5] was -0.452 (inactive). Besides, the NADPH fluorescence slope in assay [6] was -3.6e-05 (inactive). Also, the slope in assay [7] is 0.00285 (inactive). In assay [8], the call was inactive.

Source of the values: PubChem BioAssay.
